CHO-K1 Ca PAM: M1 PAM counterscreen hit in parental CHO-K1 cells | ATP EC20, Fluo-8 calcium fluorescence; 0% at ATP EC20, 100% at ATP max | activation, % at 3 µM | 360,000 tested, 0.02% active;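 active = activation above the run cutoff, the mean activation of all test compounds plus 3 SD, cut at about 40% in these data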;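 also: peak over basal fluorescence ratio in a 140 s read after ATP addition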
NTR1 ag: activates human neurotensin receptor 1 | NTR1-U2OS beta-arrestin-GFP spot imaging, agonist mode | activation, % at 20 µM | 330,000 tested, 0.17% active | AID 493036;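 active = activation at or above 40% of the spot to cytoplasm intensity ratio, with at least 20 cells analyzed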;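 also: 0% = DMSO without peptide and 100% = 100 nM NTR1 peptide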
TMEM16A inh: blocks the mouse calcium-activated chloride channel TMEM16A. AID 588511. normalized B-score (activity score, 25-100; higher = stronger inhibition) at 10 µM. Q8BHY3. HEK293 TMEM16A/YFP iodide influx fluorescence, ionomycin. 310,000 tested, 1.2% active;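 active = ratio plate-corrected score three or more library SD toward inhibition, starting fluorescence score within five deviations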;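 also: score derived from kinetic fluorescence span divided by baseline fluorescence per well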
CHO-K1 Ca antag: counter-screen for M1 antagonists: effect in parental CHO-K1 cells; ATP-induced calcium, Fluo-8 fluorescence; inhibition, % at 3 µM; 360,000 tested, 0.6% active;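 active = inhibition above a per-plate cutoff, the plate's mean sample inhibition plus 3 SD, cut at about 24% in these data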;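 also: 0% = DMSO plus EC80 ATP and 100% = DMSO alone without ATP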
CHO-K1 Ca ag: M1 agonist counterscreen hit in parental CHO-K1 cells; Fluo-8 calcium fluorescence; scaled to maximal ATP response, vehicle zero; activation, % at 3 µM; 360,000 tested, 0.48% active; in the data active = activation above about 15%;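 also: untransfected CHO-K1 host cells lacking M1 receptor as counterscreen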
ANO1 activ: mouse TMEM16A channel activation, primary screen; Q8BHY3; HEK293 TMEM16A/YFP-H148Q/I152L, iodide quench fluorescence; stronger effect = lower value; B-score at 10 µM; 340,000 tested, 0.3% active; AID 623877;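 active = fluorescence-ratio B-score plate-corrected deviation score at least 3 library SD below zero, with starting fluorescence score within 5 deviations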;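 also: channel opened by trigger with iodide after compound preincubation; score built on the fluorescence ratio of max minus min over baseline; more negative score means more quench and so TMEM16A activation or potentiation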
* = called active by the depositor; i = inactive; nt = no result shown. Shown are actives, neighbours in structure and some others; about 2.2% of the full set was active somewhere.

SMILES	CHO-K1 Ca PAM	NTR1 ag	TMEM16A inh	CHO-K1 Ca antag	CHO-K1 Ca ag	ANO1 activ
CCCc1cc2c(cc1N(C)S(=O)(=O)c1ccccc1)OCO2	12	nt	nt	-14	-1	i
O=C(COC(=O)c1ccc(Cl)c(S(=O)(=O)N2CCCCC2)c1)NCCc1ccccc1	-24	1	nt	25*	0	i
COc1ccc(CC(=O)OCC(=O)Nc2ccc3[nH]c(=O)[nH]c3c2)cc1OC	18	nt	nt	-14	1	nt
CN(c1ccc(Cl)cc1)c1cc2c(c3c1ccn3C)C1CCC2C1 (stereo unspecified)	21	nt	nt	-2	1	nt
COc1ccc([C@H]2CC(=O)C[C@@H](CCn3nnc4ccccc43)O2)cc1	16	nt	nt	-9	0	nt
CCN(CCNC(=O)C1CCN(Cc2nc(-c3ccc(Cl)cc3)oc2C)CC1)c1ccccc1	17	14	100*	0	4	i
CN(Cc1ccccc1)c1ccc(C(CC(N)=O)NC(=O)c2ccc(Br)cc2)cc1[N+](=O)[O-] (stereo unspecified)	8	25	25*	-3	0	i
O=C1c2ccccc2C(c2nnnn2-c2ccc3c(c2)OCCO3)N1Cc1cccnc1 (stereo unspecified)	1	nt	nt	-16	1	nt
COc1ccc(C(=O)C2CCCN(C(=O)c3ccc4cc[nH]c4c3)C2)c(C)c1 (stereo unspecified)	4	3	i	-3	2	-13*
CCCCNC(=S)N(CCCO)Cc1cc2cc3c(cc2[nH]c1=O)OCO3	2	nt	nt	2	0	nt
Cn1c(=O)c([N+](=O)[O-])c(NCCCn2ccnc2)c2ccccc21	13	0	i	0	15*	i
O=C(CCl)N(c1ccccc1)C1CCS(=O)(=O)C1 (stereo unspecified)	13	0	i	13	23*	i
Cc1onc(-c2ccccc2)c1C(=O)Nc1ccc(OC(C)C)cc1	10	-2	i	-2	0	i
O=C(O)CN1C(=O)/C(=C/C=C/c2ccccc2)SC1=S	-10	1	i	31*	0	i
CN(C)c1ccccc1-c1cc(NC=O)c2ncc(-c3cccc(C(F)(F)F)c3)n2c1	-9	nt	nt	10	2	nt
N#Cc1c(-c2cccs2)cc(-c2cccs2)[nH]c1=O	40*	0	i	-47	2	i
CC1=C/C(=N\OS(=O)(=O)c2ccccc2)C(C(C)C)=CC1=O	10	nt	i	3	0	-5*
COc1ccc(NC(=O)c2cc(-c3ccncc3)nc3ccccc23)c(OC)c1	5	-1	nt	-1	3	i
CCCCn1nnnc1C1(C)CCC(=O)N1Cc1cc(OC)ccc1OC (stereo unspecified)	-13	nt	nt	2	0	nt
Cn1c(Cc2ccccc2)nnc1SCC(=O)NC1CCCCC1	4	1	i	7	0	i
N#C/C(=C(/O)COC(=O)c1ccc(C#N)cc1)c1nc2ccccc2s1	5	0	25*	-5	9	i
COCc1c(C(=O)OCC(=O)NCc2ccco2)oc2ccccc12	-14	0	nt	24*	0	i
Cc1ccc(S(=O)(=O)N2[C@@H](c3ccccc3F)C(C(=O)O)=CC[C@H]2c2ccc(C(C)C)cc2)cc1	2	17	100*	-9	0	i
COc1ccc(CCNS(=O)(=O)c2ccc3c(c2)OCCO3)cc1	19	0	i	-5	2	i
Cc1[nH]nc(C(F)(F)F)c1N=NN1CCOCC1	14	nt	nt	-9	1	i
COC(=O)c1ccc(NC(=S)NC2CC3CCC2C3)cc1 (stereo unspecified)	11	4	i	13	16*	i
